In PubChem BioAssay (NCI):
This is part of a sample that, as a whole, favours compounds with a hit. Of some 79,000 tested, about 15% had one in any assay. Activity calls are given as the source filed them. Rule as the data show it: active = growth inhibition above about 70%; inactive = the rest.

Legend:
[1] = NCI Yeast Anticancer Drug Screen. Data for the rad52 strain (AID 147);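 also: 0% = growth of vehicle-treated control cultures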; details: S. cerevisiae rad52 mutant growth inhibition, stronger effect = higher value
In short: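 DNA repair-defective yeast; compound exposure; growth scored against vehicle controls.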

[2] = NCI Yeast Anticancer Drug Screen. Data for the wt1 strain (AID 149);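 also: 0% = growth of vehicle-treated wt1 cultures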; details: S. cerevisiae wt1 strain (SPY 50644) growth inhibition, stronger effect = higher value
In short: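 Yeast wt1 strain exposed to compounds; growth inhibition measured relative to vehicle-treated controls.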

[3] = NCI Yeast Anticancer Drug Screen. Data for the mgt1 strain (AID 153); details: S. cerevisiae mgt1 mutant growth inhibition, stronger effect = higher value
In short: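 Growth inhibition relative to vehicle controls was scored for the mgt1 yeast strain after compound exposure.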

[4] = NCI Yeast Anticancer Drug Screen. Data for the rad50 strain (AID 155);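 also: 0% = growth of vehicle-only cultures of the same strain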; details: S. cerevisiae rad50 strain growth inhibition, stronger effect = higher value
In short: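 Yeast carrying a defined DNA repair defect were exposed to test compounds, and growth was compared with vehicle-treated controls to give percent inhibition.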

[5] = NCI Yeast Anticancer Drug Screen. Data for the mec2-1 strain (AID 157); details: S. cerevisiae mec2-1 strain, stronger effect = higher value
In short: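 Growth inhibition is read against vehicle-treated controls after compound exposure of the mec2-1 yeast strain, which is defective in DNA damage repair or cell cycle control.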

[6] = NCI Yeast Anticancer Drug Screen. Data for the rad14 strain (AID 159);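 also: 0% = growth of vehicle-treated control cultures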; details: S. cerevisiae rad14 strain growth inhibition, stronger effect = higher value
In short: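 Yeast cells carrying a defined DNA-repair defect were exposed to compounds, and growth inhibition was calculated relative to vehicle-treated control cultures.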

[7] = NCI Yeast Anticancer Drug Screen. Data for the sgs1 mgt1 strain (AID 161);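 also: 0% = growth of cultures given vehicle only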; details: S. cerevisiae sgs1 mgt1 strain, stronger effect = higher value
In short: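 Growth of a repair-deficient yeast mutant was monitored after compound treatment and expressed as inhibition relative to vehicle-treated cultures.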

[8] = NCI Yeast Anticancer Drug Screen. Data for the CLN2oe strain (AID 163);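 also: 0% = growth of vehicle-only control cultures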; details: S. cerevisiae CLN2oe strain, stronger effect = higher value
In short: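 Compound-treated yeast; growth vs vehicle ctrl = % inhibition. Genetically altered strain (cell-cycle control).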

[9] = NCI Yeast Anticancer Drug Screen. Data for the cln2 rad14 strain (AID 165);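 also: 0% = growth equal to vehicle treated cultures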; details: S. cerevisiae cln2 rad14 strain, stronger effect = higher value
In short: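 Growth inhibition, relative to vehicle-treated controls, is the read-out. The test organism is a yeast strain with defined genetic alterations, cln2 rad14.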

[10] = NCI Yeast Anticancer Drug Screen. Data for the bub3 strain (AID 167); details: S. cerevisiae bub3 mutant strain, stronger effect = higher value
In short: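 Compounds were applied to a genetically altered yeast strain carrying a cell-cycle control defect. Growth inhibition was scored against vehicle-treated controls.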

[11] = NCI Yeast Anticancer Drug Screen. Data for the wt2 strain (AID 169);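 also: 0% = growth of vehicle-treated yeast cultures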; details: S. cerevisiae wt2 strain growth inhibition, stronger effect = higher value
In short: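 Compound exposure of yeast; growth compared with vehicle controls; inhibition reported.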

[12] = NCI Yeast Anticancer Drug Screen. Data for the mlh1 strain (AID 171);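 also: 0% = growth of vehicle-treated control cultures of the same strain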; details: S. cerevisiae mlh1 strain growth inhibition, stronger effect = higher value
In short: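 Compounds are applied to a genetically altered yeast strain, and its growth is compared with that of vehicle-treated cultures to give percent inhibition.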

[13] = NCI Yeast Anticancer Drug Screen. Data for the mlh1 rad18 strain (AID 175); details: S. cerevisiae mlh1 rad18 strain growth inhibition, stronger effect = higher value
In short: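 Cells of a genetically altered yeast strain, deficient in DNA damage repair, were treated with compound. Their growth was then compared with that of vehicle-treated cultures to give inhibition.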

[14] = NCI Yeast Anticancer Drug Screen. Data for the rad18 strain (AID 177); details: S. cerevisiae rad18 mutant growth inhibition, stronger effect = higher value
In short: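 Compounds are applied to a repair-deficient yeast strain, and growth is compared with that of vehicle-treated cultures to give percent inhibition.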

[15] = NCI Yeast Anticancer Drug Screen. Data for the rad50EPP+ strain (AID 151);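 also: 0% = growth of vehicle-treated control cultures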; details: S. cerevisiae rad50 mutant strain, stronger effect = higher value
In short: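 rad50EPP+ yeast treated with test compounds. Readout: growth vs vehicle control.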

[16] = at 5.0 µM (retest, dose inferred, filed as 0.5)
[17] = at 50.0 µM (retest, dose inferred, filed as 5.0)

Measured: growth inhibition

CN(C)C[C@H]1CC[C@@H](CN(C)C)C1=O
inactive: [1]; at 1.2 µM 17% | [1]; at 3.7 µM 24% | [1]; at 11.0 µM 27% | [1]; at 33.0 µM 39% | [1]; at 100.0 µM 66% | [2]; at 1.2 µM 24% | [2]; at 3.7 µM 25% | [2]; at 11.0 µM 25% | [2]; at 33.0 µM 14% | [2]; at 100.0 µM 47% | [3]; at 1.2 µM 16% | [3]; at 3.7 µM 20% | [3]; at 11.0 µM 25% | [3]; at 33.0 µM 30% | [3]; at 100.0 µM 43% | [4]; at 1.2 µM 11% | [4]; at 3.7 µM 31% | [4]; [16] 5% | [4]; at 11.0 µM 22% | [4]; at 33.0 µM 37% | [4]; [17] 36% | [4]; at 50.0 µM 70% | [5]; at 1.2 µM 13% | [5]; at 3.7 µM 20% | [5]; [16] 9% | [5]; at 11.0 µM 16% | [5]; at 33.0 µM 28% | [5]; at 50.0 µM 57.3% | [5]; at 100.0 µM 49% | [6]; at 1.2 µM 16% | [6]; at 3.7 µM 20% | [6]; at 11.0 µM 21% | [6]; at 33.0 µM 30% | [6]; at 100.0 µM 52% | [7]; [16] 1% | [7]; [17] 18% | [7]; at 50.0 µM 38.4% | [8]; at 1.2 µM -4% | [8]; at 3.7 µM 0% | [8]; at 11.0 µM 9% | [8]; at 33.0 µM 29% | [8]; at 100.0 µM 64% | [9]; [16] 20% | [9]; [17] 14% | [9]; at 50.0 µM 23.9% | [10]; at 1.2 µM 17% | [10]; at 3.7 µM 12% | [10]; [16] 9% | [10]; at 11.0 µM 19% | [10]; at 33.0 µM 29% | [10]; [17] 47% | [10]; at 50.0 µM 34.5% | [10]; at 100.0 µM 63% | [11]; at 1.2 µM -46% | [11]; at 3.7 µM -45% | [11]; at 11.0 µM -40% | [11]; at 33.0 µM 7% | [12]; at 1.2 µM 18% | [12]; at 3.7 µM 32% | [12]; at 11.0 µM 24% | [12]; at 33.0 µM 36% | [12]; at 100.0 µM 29% | [13]; [16] 7% | [13]; [17] 54% | [14]; at 1.2 µM 21% | [14]; at 3.7 µM 21% | [14]; at 11.0 µM 22% | [14]; at 33.0 µM 36%
active: [4]; at 100.0 µM 78% | [5]; [17] 83% | [11]; at 100.0 µM 99% | [13]; at 50.0 µM 75% | [14]; at 100.0 µM 87%

CC(=O)ON1C(=O)c2cccc3cccc(c23)C1=O
inactive: [1]; at 1.2 µM 13% | [1]; at 3.7 µM 38% | [2]; at 1.2 µM 6% | [2]; at 3.7 µM 17% | [15]; at 1.2 µM -2% | [15]; at 3.7 µM 0% | [15]; at 11.0 µM 0% | [15]; at 33.0 µM 9% | [15]; at 100.0 µM 57% | [4]; at 1.2 µM 18% | [4]; at 3.7 µM 57% | [4]; [16] 51% | [5]; at 1.2 µM -4% | [5]; at 3.7 µM 33% | [5]; [16] -3% | [6]; at 1.2 µM 51% | [7]; [16] 22% | [8]; at 1.2 µM 8% | [8]; at 3.7 µM 10% | [8]; at 11.0 µM 11% | [8]; at 33.0 µM 32% | [9]; [16] 23% | [9]; [17] 69% | [9]; at 50.0 µM 29.4% | [10]; at 1.2 µM 2% | [10]; at 3.7 µM 10% | [10]; [16] 69% | [10]; at 11.0 µM 24% | [11]; at 1.2 µM 4% | [11]; at 3.7 µM 2% | [11]; at 11.0 µM 20% | [12]; at 1.2 µM 61% | [13]; [16] 44% | [14]; at 1.2 µM 15% | [14]; at 3.7 µM 29%
active: [1]; at 11.0 µM 91% | [1]; at 33.0 µM 97% | [1]; at 100.0 µM 98% | [2]; at 11.0 µM 76% | [2]; at 33.0 µM 96% | [2]; at 100.0 µM 97% | [4]; at 11.0 µM 93% | [4]; at 33.0 µM 97% | [4]; [17] 96% | [4]; at 50.0 µM 81.9% | [4]; at 100.0 µM 98% | [5]; at 11.0 µM 95% | [5]; at 33.0 µM 98% | [5]; [17] 97% | [5]; at 50.0 µM 87.8% | [5]; at 100.0 µM 98% | [6]; at 3.7 µM 95% | [6]; at 11.0 µM 98% | [6]; at 33.0 µM 99% | [6]; at 100.0 µM 99% | [7]; [17] 92% | [7]; at 50.0 µM 90.7% | [8]; at 100.0 µM 77% | [10]; at 33.0 µM 91% | [10]; [17] 96% | [10]; at 50.0 µM 89.5% | [10]; at 100.0 µM 95% | [11]; at 33.0 µM 95% | [11]; at 100.0 µM 99% | [12]; at 3.7 µM 91% | [12]; at 11.0 µM 97% | [12]; at 33.0 µM 99% | [12]; at 100.0 µM 98% | [13]; [17] 97% | [13]; at 50.0 µM 81.4% | [14]; at 11.0 µM 86% | [14]; at 33.0 µM 97% | [14]; at 100.0 µM 97%

CC(C)NC(=O)OCc1c(COC(=O)NC(C)C)c(-c2ccc(Cl)c(Cl)c2)n2c1CCC2
inactive: [1]; at 1.2 µM -38% | [1]; at 3.7 µM -28% | [1]; at 11.0 µM -19% | [1]; at 33.0 µM 1% | [1]; at 100.0 µM 68% | [2]; at 1.2 µM -38% | [2]; at 3.7 µM -34% | [2]; at 11.0 µM -45% | [2]; at 33.0 µM -32% | [2]; at 100.0 µM 30% | [3]; at 1.2 µM -60% | [3]; at 3.7 µM -48% | [3]; at 11.0 µM -59% | [3]; at 33.0 µM -39% | [4]; at 1.2 µM -35% | [4]; at 3.7 µM -29% | [4]; [16] 8% | [4]; at 11.0 µM -24% | [4]; at 33.0 µM 1% | [4]; [17] 44% | [4]; at 50.0 µM 58.6% | [4]; at 100.0 µM 63% | [5]; at 1.2 µM -71% | [5]; at 3.7 µM -61% | [5]; [16] -1% | [5]; at 11.0 µM -56% | [5]; at 33.0 µM -53% | [5]; [17] 8% | [5]; at 50.0 µM 47.6% | [5]; at 100.0 µM 47% | [6]; at 1.2 µM -33% | [6]; at 3.7 µM -26% | [6]; at 11.0 µM -30% | [6]; at 33.0 µM 10% | [7]; [16] 9% | [7]; at 50.0 µM 23% | [8]; at 1.2 µM 4% | [8]; at 3.7 µM 0% | [8]; at 11.0 µM 4% | [8]; at 33.0 µM 11% | [8]; at 100.0 µM 32% | [9]; [16] 23% | [9]; [17] 24% | [9]; at 50.0 µM 3.3% | [10]; at 1.2 µM -65% | [10]; at 3.7 µM -66% | [10]; [16] 18% | [10]; at 11.0 µM -69% | [10]; at 33.0 µM -34% | [10]; at 50.0 µM 17.4% | [10]; at 100.0 µM 63% | [11]; at 1.2 µM -31% | [11]; at 3.7 µM -21% | [11]; at 11.0 µM -31% | [11]; at 33.0 µM -36% | [11]; at 100.0 µM 26%
active: [3]; at 100.0 µM 76% | [6]; at 100.0 µM 84% | [7]; [17] 72% | [10]; [17] 79%
